The values that follow come from PubChem BioAssay AID2284368 (EPA ToxCast).

Results filed as inconclusive are left out. Activity calls are given as the source filed them. Rule for the calls: active = hit-call score of the fitted dose curve at least 0.9, where 1 is the maximum; inconclusive = response in the unintended direction; inactive = score below 0.9.

Broadly, the AC50 is the concentration giving half of the maximal activity seen.

Sequence of Estrogen receptor (Homo sapiens) (P03372 whole entry, looked up): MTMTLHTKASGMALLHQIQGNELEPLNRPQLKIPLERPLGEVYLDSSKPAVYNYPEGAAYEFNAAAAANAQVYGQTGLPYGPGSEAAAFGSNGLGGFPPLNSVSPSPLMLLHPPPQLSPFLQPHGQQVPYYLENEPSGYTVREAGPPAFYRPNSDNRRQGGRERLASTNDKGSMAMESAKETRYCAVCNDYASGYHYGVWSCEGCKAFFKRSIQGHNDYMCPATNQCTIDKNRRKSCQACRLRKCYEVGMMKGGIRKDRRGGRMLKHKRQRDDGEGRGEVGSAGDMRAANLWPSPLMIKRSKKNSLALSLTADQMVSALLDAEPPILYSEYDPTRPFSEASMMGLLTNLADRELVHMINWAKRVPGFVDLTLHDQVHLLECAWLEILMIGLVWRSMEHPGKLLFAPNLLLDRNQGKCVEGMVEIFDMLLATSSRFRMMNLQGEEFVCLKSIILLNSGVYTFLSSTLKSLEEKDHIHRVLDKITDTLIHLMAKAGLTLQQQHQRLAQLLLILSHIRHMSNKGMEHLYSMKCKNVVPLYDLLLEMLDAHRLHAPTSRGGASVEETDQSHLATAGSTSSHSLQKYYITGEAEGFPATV

The target of the assay is Estrogen receptor (Homo sapiens) (UniProt P03372). In words: ATG_hERa_EcoTox2: Attagene TRANS-FACTORIAL EcoTox-2 HepG2 Assay for human Estrogen Receptor (ER). The procedure:
ATG_EcoTox2 is a cell-based, multiplexed assay created by modifying the existing Attagene TRANS-FACTORIAL system to include a panel of nuclear receptors from some or all the following species: human (Homo sapiens), african clawed frog (Xenopus laevis), rainbow trout (Oncorhynchus mykiss), japanese medaka (Oryzias latipes), and zebrafish (Danio rerio). The ECOTOX2-FACTORIAL format uses HepG2, a human liver cell line, with measurements taken at 24 hours after chemical dosing in a 24-well plate. ATG_hERa_EcoTox2 is one of 29 assay components measured or calculated from the ATG_EcoTox2 assay. It is designed to make measurements of mRNA induction, a form of inducible reporter, as detected with fluorescence intensity signals by Reverse transcription polymerase chain reaction (RT-PCR) and Capillary electrophoresis technology.The assay endpoint ATG_hERa_EcoTox2 was analyzed in the positive analysis fitting direction relative to DMSO as the negative control and baseline of activity. Using a type of inducible reporter, measures of mRNA for gain-of-signal activity can be used to understand the reporter gene at the transcription factor-level as they relate to the gene ER. Furthermore, this assay endpoint can be referred to as a primary readout, because this assay has produced multiple assay endpoints where this one serves a reporter gene function. To generalize the intended target to other relatable targets, this assay endpoint is annotated to the nuclear receptor intended target family, where the subfamily is steroidal.
Human liver HepG2 cells are transiently transfected with multiple reporter transcription units (MRTUs) in 6-well plates using FuGene 6 reagent (Roche; 3 ml FuGene/1 mg DNA). The MRTU constructs are regulated by a cis-regulating element (promoter). Each RTU expresses a GAL4-UAS that regulates the transcription of a nearby target reporter gene sequence. A major difference between the CIS and TRANS system is that in CIS activities of endogenous TFs are measured, whereas the TRANS assay evaluates changes in activities of exogenous, chimeric NR-Gal4 proteins. […] At the end of 24 hour incubation, total RNA was isolated using TriZol reagent (Invitrogen). The isolated RNA is then reverse-transcribed using oligo(dT) primer and Mo-MLV reverse transcriptase (Invitrogen) with DNAse I (Ambion) treatment for 30 min. The one-tenth of the produced cDNA was amplified by PCR using Taq DNA polymerase (Invitrogen) and two reporter sequence-specific primers. […] The fragments were purified using Qiaquick PCR columns (Qiagen), analyzed on an ABI 3130xL genetic analyzer (Applied Biosystems) with peak positions identified by using a set of X-rhodamine (ROX)-labeled MapMarker1000 molecular weight standards (BioVentures). […]
Turning to `O=S(=O)(O)C(F)(F)C(F)(F)C(F)(F)C(F)(F)C(F)(F)C(F)(F)F`, the AC50 was 50 µM (active).
For `[Cl][Sn]([c]1ccccc1)([c]1ccccc1)[c]1ccccc1`, the result was inactive.
With `O=P(Oc1ccccc1)(Oc1ccccc1)Oc1ccccc1`, the concentration at half-maximal activity (AC50) was 3.41 µM (active).
With `CCCCOCN(C(=O)CCl)c1c(CC)cccc1CC`, the molecule was called inactive.
